# Reference: PubChem BioAssay AID434958 (Southern Research Specialized Biocontainment Screening …, 2010)
# Out of some 1,200 compounds screened, about 400 (33%) were called active. Only a sample is shown. Measured potencies and affinities stand elsewhere. Values without a mark were called inactive. The rule behind the calls is not given here.
# Assay: mammalian cell cytotoxicity, dose response, cytotoxicity control (AID 434958);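 note: cells exposed to compound for 72 hours before readout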
# Conditions: cytotoxicity counter-screen; series mostly up to 40 µM; viability: at the top concentration
row,Compound,viability
1,COc1ccc(NC(=O)COC(=O)Cc2ccc(-c3ccccc3)cc2)c(OC)c1,94.5%
2,COc1ccccc1NC(=O)COc1ccc(CO)cc1Cl,93.6%
3,COc1cccc(C(=O)C2CCCN(Cc3ccccn3)C2)c1 (configuration not stated),97.5%
4,COc1ccc(-c2cc3cc(OC)c(OC)cc3c(C)n2)cc1,81.3%
5,COc1ccc(OC)c2nc(-c3ccc4c(c3)OCO4)ccc12,84.1%
6,CC(=O)c1c(OC(=O)c2cccc(Cl)c2)c2ccccc2n1C,102%
7,CCOC(=O)c1ccc(N2CN(C3CCCCC3)CNC2=S)cc1,95.3%
8,N=C1C(c2nc3ccccc3[nH]2)=C(O)CN1c1ccc(F)cc1,92.2%
9,Cn1c2ccccc2c(=O)c2cc(C#CC3(O)CCCCC3)ccc21,85.6%
10,O=C(O)C1CC(=O)N(c2ccc(OCc3ccccc3Cl)cc2)C1 (configuration not stated),103%
11,CSc1ccccc1C(=O)Nc1cccc([N+](=O)[O-])c1C,96.2%
12,Cc1nn(-c2ccccc2)c(N2CCCC2)c1/C=C1\N=C(c2ccc(F)cc2)OC1=O,99.7%
13,Cc1cc(C)nc(SCC(=O)Nc2ccccc2[N+](=O)[O-])n1,104%
14,Cc1sc2nc(C(C)(C)C)oc(=O)c2c1C,104%
15,CC/C(=N\NC(=O)c1ccc(-c2ccccc2)cc1)C12CC3CC(CC(C3)C1)C2,89.7%
16,CCCCOc1ccc(C(=O)Oc2cccnc2)cc1,83.7%
17,CN(C)S(=O)(=O)c1ccc(C(=O)OCC2CC2(Cl)Cl)cc1 (configuration not stated),101%
18,N/C(=N\c1nc2ccccc2o1)NC(=O)c1ccccc1Br,101%
19,CCOC(=O)N1CCN(C(=O)CSc2nnc(COc3ccccc3)o2)CC1,98.8%
20,O=C1C(Cl)=C(N2CCCCC2)C(=O)N1c1ccccc1,98.2%
21,CCNC(=S)N/N=C1\C(=O)c2cccc3cccc1c23,92.7%
22,O=C(CSc1ncnc2c1cnn2-c1ccccc1)Nc1ccc2c(c1)OCO2,105%
23,Fc1ccc(-c2csc(NC(=S)Nc3ccccc3)n2)cc1,92.4%
24,O=C(CCC(=O)Nc1ccccc1)NNC(=O)c1ccco1,97.8%

row,Compound,viability
1,Cc1ccccc1OCC(=O)Nc1ccccc1N1CCOCC1,87.5%
2,COc1cccc(NC(=O)C2CC2)c1,102%
3,Cc1ccc(C)c(NC(=O)c2cc(-c3cccnc3)nc3ccccc23)c1,90.4%
4,c1ccc(Nc2ncnc3c2oc2ccccc23)cc1,91.8%
5,C=CCNC(=S)NC(=O)c1csc([N+](=O)[O-])c1,94.3%
6,COC(=O)c1ccc(/C=N\NC(=O)c2ccc(C)cc2Cl)cc1,103%
7,CC1CCN(CCOc2ccc(OCc3ccccc3)cc2)CC1,86.6%
8,Cc1ccc(S(=O)(=O)NCCCCCC(=O)Nc2ccccn2)cc1,103%
9,Cn1c(O)c(/C=C2/C=CC=N2)c(=O)[nH]c1=O,103%
10,COc1ccc(NC(=O)c2cc(C)nc3ccccc23)c(OC)c1,96.7%
11,Cc1cc(C)c(C)c(S(=O)(=O)N2C(=S)NC(=O)C2CC(C)C)c1C (configuration not stated),90.3%
12,CC(=O)c1ccc(OC(=O)N(c2ccccc2)c2ccccc2)cc1,95.2%
13,CN(C)C1=C(Cl)C(=O)N(c2ccc(Cl)c(Cl)c2)C1=O,96.3%
14,CCCCOc1ccccc1NC(=O)c1ccco1,87.3%
15,O=c1c2c3n(c(=S)nc2[nH]n1-c1ccccc1)CCCCC3,96.8%
16,COc1ccc(NCC(=O)N/N=C/C(C)c2ccccc2)cc1 (configuration not stated),104%
17,Cc1cc(/C=N/NC(=O)CC#N)c(C)n1-c1ccc([N+](=O)[O-])cc1,90.9%
18,CCN(CC(=O)Nc1ccc2c(c1)OCCO2)C(=O)c1ccc([N+](=O)[O-])s1,98%
19,COc1ccc(N2C(=O)NC(=O)/C(=C\c3ccc([N+](=O)[O-])s3)C2=O)cc1,93.5%
20,CCCc1cc(C(=O)OCC(=O)N2CCN(c3ccc(OC)cc3)CC2)sc1C,92%
21,COc1cc(C(=O)NNC(=O)c2cc(-c3ccccc3)n[nH]2)cc(OC)c1C,88.9%
22,COc1ccc(C2c3c(C)nn(-c4ccccc4)c3NC(=O)N2c2ccccc2)cc1 (configuration not stated),94%
23,CCOC(=O)C1CSC(CC(=O)Nc2ccc(Cl)c(Cl)c2)C(=O)N1 (configuration not stated),102%
24,CCOC(=O)C1CCN(c2ccc(C(N)=O)cc2[N+](=O)[O-])CC1,96.3%

row,Compound,viability
1,CCCCC(=O)NC(=S)Nc1ccc(NC(=O)C(C)C)c(OC)c1,97.8%
2,O=C1C(Cl)=C(N2CCCCCC2)C(=O)N1c1ccc(Br)cc1,96.8%
3,CCOCC(=O)Nc1cc(C(F)(F)F)ccc1Oc1cccc(Br)c1,84.7%
4,COc1cc(OC)c(C(=O)Nc2cccc3ccccc23)cc1OC,100%
5,C/C(=N\OCC(=O)Nc1nc2ccccc2s1)c1ccccc1,82.3%
6,CCCCNC(=O)c1onc(CSc2ccc(OC)cc2)c1C(=O)O,96.6%
7,COC(=O)c1c(NC(=O)C2c3ccccc3Oc3ccccc32)sc(C)c1C,83.2%
8,COc1ccc(OC)c(NC(=O)c2ccccc2SC)c1,102%
9,COc1ccc(Cl)cc1NC(=O)C/C(C)=N/NC(=O)CC#N,94.8%
10,O=C(CCSc1ccccc1)Nc1nc2c(s1)CCCC2,110%
11,CCOC(=O)C(=CNc1ccc2c(c1)c1ccccc1n2CC)C(=O)OCC,92.9%
12,Cc1cc(C)cc(SCc2noc(C(=O)NC(C)C)c2C(=O)O)c1,93.7%
13,COc1ccccc1C(=O)Nc1ccc2c3c(cccc13)CC2,92.7%
14,CC(/C=N/NC(=O)c1cc(C(C)(C)C)[nH]n1)=C\c1ccccc1,88.1%
15,CCOC(=O)CNC(=O)/C(=C\c1ccc(F)cc1)NC(=O)c1ccccc1,89.3%
16,C/C(CC(=O)NCc1ccco1)=N\NC(=O)CC#N,87%
17,COc1ccc(/C(O)=C/C(=O)C(=O)NNC(=O)C(O)(c2ccccc2)c2ccccc2)cc1,111%
18,CCOC(=O)c1cc(-c2ccccc2)sc1NC(=O)C(C)N1C(=O)NC(C)(c2ccc(Cl)cc2)C1=O (configuration not stated),82.2%
19,Cc1ccc(C)c(CSc2nnc(C)c(=O)n2N)c1,92.7%
20,O=C(/C=C/c1cc(Br)ccc1F)OCC(=O)N1CCCC1,109%
21,CCc1cc(C(=O)O)c(NC(=O)/C=C/c2ccc(OC)cc2)s1,95.8%
22,CC(C)Oc1ccc(N2CC(C(=O)Nc3ccccc3F)CC2=O)cc1 (configuration not stated),94.2%
23,CSc1nnc(-c2ccc(NC(N)=S)cc2)o1,98.6%
24,Cc1ccc(S(=O)(=O)N[C@H](C(=O)OCn2nnc3ccccc3c2=O)C(C)C)cc1,84.8%
